# Test results reported in PubChem BioAssay (NCATS).
# Active and inactive are the calls of the source. Calls come from the whole dose curve; as a rule, active = well fitted cell-killing curve with a large enough effect; inconclusive = small, poorly fitted or top-dose-only effect; inactive = flat fitted curve, though single readings scatter.
# Assay: MultiTox-Fluor Cytotoxicity Assay - LYMP1-003 - Live Cells (AID 962);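 note: 0% = DMSO only and full loss = 92 µM tetraoctylammonium bromide; cytotoxic hits lower the live-cell protease signal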
# Details: LYMP1-003 lymphoblastoid cells, MultiTox-Fluor live-cell protease fluorescence; series mostly up to 92.2 µM; activity change, negative = fewer live cells: at the top concentration
# Source text: NIH Chemical Genomics Center [NCGC]
# NIH Molecular Libraries Screening Centers Network [MLSCN]
# National Institutes of Environmental Health Sciences [NIEHS]
# National Toxicology Program [NTP]
# We have developed a 1536-well cell-based assay for quantitative high throughput screening (qHTS) against a number of cell lines to determine in vitro cytotoxicity of small molecules. This particular assay uses a human lymphoblastoid cell line (LYMP1-003) purchased from Coriell Institute.
# NCGC Assay Protocol Summary:
# The MultiTox-Fluor Cytotoxicity Assay (Promega) is a homogeneous method to simultaneously measure the relative number of live and dead cells in culture by detecting changes in cell membrane integrity. There are two fluorogenic peptide substrates in the assay reagent. Viable cells are determined when the cell-permeant substrate (GF-AFC) enters the cell and is cleaved by protease from live cells resulting in liberated fluorophore. This live-cell protease activity restricted to viable cells is proportional to cell number. The dead cells are determined by using fluorogenic cell-impermeant peptide substrate (bis-AAF-R110) which cleaved by dead cell proteases leaking from damaged cell membrane.
# Using the MultiTox-Fluor Cytotoxicity Assay, the relative number of live cells was measured in the lymphoblastoid cell line with complete culture medium following compound treatment for 16 hours. The assay was performed in opaque black Kalypsys 1536-well plates. In the screen, tetraoctylammonium bromide was used as positive control. Library compounds were measured for their ability to cause acute toxicity in the cell line, as reflected by a decrease in live cell protease activity, in a concentration-dependent manner. […] AC50 values were determined from concentration-response data modeled with the standard Hill equation.
# qHTS protocol for MultiTox-Fluor Cytotoxicity assay
# [Step] [Parameter] [Value] [Description]
# 1. Reagent; 5 uL; 2500 lymphoblastoid cells/well
# 2. Time; 5 hr; 37 C incubation
# 4. Controls; 23 nL; Tetraoctylammonium bromide 6.4pM to 92 uM
# 5. Time; 16 hr; 37 C incubation
# 6. Reagent; 5 uL; MuliTox-Fluor Assay reagent
# 7. Time; 60 min; Room Temperature
# 8. Detection; live-cell fluorescence (Ex/Em=405/510); EnVision plate reader
# Keywords: cell viability, cytotoxicity, lymphoblastoid cell line, fluorescence, NTPHTS, NTPHTS_NCGC, NIEHS, EPA, DSSTox, MLSMR, MLSCN, NIH Roadmap, qHTS, NCGC
row,Structure (SMILES),"activity change, negative = fewer live cells"
1,COc1ccc(C(Cl)=C(c2ccc(OC)cc2)c2ccc(OC)cc2)cc1,-2.31% (inactive)
2,CCOc1ccccc1C(N)=O,-5.64% (inactive)
3,O=C(O)c1ccc(S(=O)(=O)N(Cl)Cl)cc1,-0.927% (inactive)
4,COc1ccc(C(=O)c2ccccc2)c(O)c1,-4.82% (inactive)
5,CCOc1ccc(NC(C)=O)cc1,-0.401% (inactive)
6,NCCNc1cccc2ccccc12,-9.47% (inactive)
7,C=C[C@H]1CN2CC[C@H]1C[C@@H]2[C@@H](O)c1ccnc2ccc(OC)cc12,-2.72% (inactive)
8,Oc1ccc(Cl)cc1Cc1cc(Cl)ccc1O,-36.6% (inactive)
9,NC(=O)c1ccccc1O,-3.27% (inactive)
10,CCCN(CCC)S(=O)(=O)c1ccc(C(=O)O)cc1,-7.52% (inactive)
11,OC[C@H]1O[C@@H]2O[C@H]3[C@H](O)[C@@H](O)[C@@H](O[C@H]4[C@H](O)[C@@H](O)[C@@H](O[C@H]5[C@H](O)[C@@H](O)[C@@H](O[C@H]6[C@H](O)[C@@H](O)[C@@H](O[C@H]7[C@H](O)[C@@H](O)[C@@H](O[C@H]8[C@H](O)[C@@H](O)[C@@H](O[C@H]1[C@H](O)[C@H]2O)O[C@@H]8CO)O[C@@H]7CO)O[C@@H]6CO)O[C@@H]5CO)O[C@@H]4CO)O[C@@H]3CO,-2% (inactive)
12,COc1cc([C@H]2Oc3cc([C@H]4Oc5cc(O)cc(O)c5C(=O)[C@@H]4O)ccc3O[C@@H]2CO)ccc1O,-12.4% (inactive)
13,CCCCC(CC)COC(=O)c1ccc(N(C)C)cc1 (centres undefined),4.81% (inactive)
14,C/C=C/c1ccc(O)c(OC)c1,-0.982% (inactive)
